Hits are enriched below; roughly 3.1% of the tested compounds scored in any of these assays.
dFosB act-1 – activators of mouse delta FosB homodimer; P13346; AID 493131; hit rate 0.99% among 340,000; purified delta FosB, TAMRA-CDK5 oligo fluorescence polarization; percent of positive-control signal above neutral wells; activation, % at 25 µM;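 active means mean activation above about 17%, with every replicate also reaching it, limit read from the data, passing the limit was not always enough; inconclusive means only one of the two conditions met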
Target sequence (P13346 whole entry, looked up): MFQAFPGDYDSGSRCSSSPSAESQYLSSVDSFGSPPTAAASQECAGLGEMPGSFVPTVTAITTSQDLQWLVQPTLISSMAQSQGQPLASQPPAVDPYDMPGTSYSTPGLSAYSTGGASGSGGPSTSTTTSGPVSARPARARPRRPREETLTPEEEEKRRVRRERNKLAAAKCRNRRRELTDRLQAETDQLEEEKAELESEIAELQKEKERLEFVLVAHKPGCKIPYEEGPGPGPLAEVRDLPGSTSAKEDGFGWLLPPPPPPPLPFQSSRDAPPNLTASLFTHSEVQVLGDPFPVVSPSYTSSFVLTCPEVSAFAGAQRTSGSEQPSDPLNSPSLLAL
DENV2 CPE rescue – inhibitors of DENV2 cytopathic effect. DENV2-infected cells, cytopathic effect rescue, plate reader. CPE inhibition, % at 9.99 µM. hit rate 1.7% among 350,000. AID 651640; in the data active means CPE inhibition above about 20%, passing the limit was not always enough; inconclusive means no clear call, values can overlap the other calls; tested in BHK-21 cells
RAD52 inh – inhibitors of human RAD52 DNA annealing; hit rate 0.46% among 360,000; inhibition, % at 18.7 µM; recombinant RAD52 DNA annealing, FRET fluorescence; AID 651710;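 active means every replicate showing at least 50% inhibition; inconclusive means mean inhibition at least 50% but not in every replicate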
AF4-AF9 inh – inhibitors of human MLL-AF4/AF9 interaction; P42568; AlphaScreen, biotin-AF4 peptide binding to FLAG-AF9; inhibition, % at 10 µM; hit rate 0.47% among 350,000; AID 651704;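 active means every replicate reaching a set inhibition limit, whatever the replicate mean, cut at about 25% in these data; inconclusive means mean inhibition reaches that limit but some replicates miss it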
RAD54 branch – inhibitors of human RAD54 branch migration; Q92698; RAD54 Holliday junction branch migration, FAM/BHQ fluorescence; inhibition, % at 10.4 µM; hit rate 0.14% among 360,000;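 active means mean normalized replicate activity at least 40 and at least half of replicates scoring 40 or more; inconclusive means only one of the two criteria met; inactive means mean below 40 and under half of replicates reaching 40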;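 further: inhibitors cause a drop in the FAM fluorescence signal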
INS-1E GSIS act – GLuc luminescence reporter in INS-1E cells, primary screen for activators of glucose-dependent secretion of insulin | hit rate 0.61% among 370,000 | AID 743287 | activation, % at 16.6 µM | INS-1E GLuc reporter insulin secretion, 2-3 h;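 active means lowest replicate activation of at least 40%, so every replicate reaches that level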
dFosB act-2 – delta FosB (mouse) homodimer activation. 2,400 tested, under 10 active. activation, % at 24.9 µM. shares compounds with dFosB act-1. AID 588690. purified delta FosB, TAMRA-CDK5 oligo fluorescence polarization; normalised: neutral wells 0, positive control 100;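 active means highest replicate activation at or above 34% and every replicate reaching that threshold; inconclusive means meets only one of the two criteria; inactive means meets neither criterion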;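 further: higher polarization means more probe DNA bound by delta FosB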
A number is an active result.

How did c1ccc(-n2cc(CN3CCCC(CN4CCCC4)C3)c(-c3ccc4c(c3)OCO4)n2)cc1 (stereo not drawn) do in these assays?
dFosB act-1: 27; DENV2 CPE rescue: inactive; RAD52 inh: inactive; AF4-AF9 inh: inactive; RAD54 branch: inactive; INS-1E GSIS act: inactive; dFosB act-2: inactive

How did Cc1ccc(NC(=O)Cn2nnc(C(=O)NCCc3ccccc3)c2N)cc1Cl do in these assays?
dFosB act-1: 19; DENV2 CPE rescue: inactive; RAD52 inh: inactive; AF4-AF9 inh: inactive; RAD54 branch: inactive; INS-1E GSIS act: inactive; dFosB act-2: inactive

What do the screens show for `CC(=O)c1ccc(NC(=O)c2ccc(NC(=O)c3ccco3)cc2)cc1`?
dFosB act-1: 93; RAD54 branch: inactive; dFosB act-2: inactive

What do the screens show for `S=C(Nc1ccc(Cl)cc1)c1nc2ccccc2[nH]1`?
dFosB act-1: 29.1; RAD54 branch: inactive; INS-1E GSIS act: inactive; dFosB act-2: inactive

What do the screens show for `CCN(NC(=O)C(O)(c1ccccc1)c1ccccc1)C(=O)c1ccccc1`?
dFosB act-1: inactive; INS-1E GSIS act: inactive

How did C[C@@H]1CCCCO[C@H](CN(C)S(=O)(=O)c2ccc(F)cc2)[C@@H](C)CN([C@H](C)CO)C(=O)c2cc(NS(C)(=O)=O)ccc2O1 do in these assays?
DENV2 CPE rescue: inactive; RAD52 inh: inactive; AF4-AF9 inh: inactive; RAD54 branch: inactive; INS-1E GSIS act: inactive

What do the screens show for `COc1ccc(-n2c(SCC(=O)N3CCc4ccccc43)nnc2-c2c[nH]c3ccccc23)cc1`?
dFosB act-1: 49; DENV2 CPE rescue: inactive; RAD52 inh: inactive; AF4-AF9 inh: inactive; RAD54 branch: inactive; INS-1E GSIS act: inactive; dFosB act-2: inactive

What do the screens show for `O=C(CNC(=O)c1cccc(Cl)c1)Nc1ccc(F)c(F)c1F`?
dFosB act-1: inactive; DENV2 CPE rescue: inactive; RAD52 inh: inactive; AF4-AF9 inh: inactive; RAD54 branch: inactive; INS-1E GSIS act: inactive

What do the screens show for `Cc1ccc(/C=C2\SC(=S)N(CCCC(=O)Nc3nccs3)C2=O)cc1`?
dFosB act-1: inactive; DENV2 CPE rescue: inactive; RAD52 inh: inactive; AF4-AF9 inh: inactive; RAD54 branch: inactive

What do the screens show for `C#CCOc1nc(Nc2cccc([N+](=O)[O-])c2)nc(OCC#C)n1`?
dFosB act-1: 29; DENV2 CPE rescue: inactive; RAD52 inh: inactive; AF4-AF9 inh: inactive; RAD54 branch: inactive; INS-1E GSIS act: inactive; dFosB act-2: inactive

Results for CC(C)C#Cc1ccc([C@H]2[C@H](CO)N3C(=O)CN(C(=O)Cc4ccccc4)C[C@@H]23)cc1 ?
DENV2 CPE rescue: inactive; RAD52 inh: inactive; AF4-AF9 inh: inactive; INS-1E GSIS act: inactive

What do the screens show for `Cc1ccc(OCCCCN(C)Cc2ccccc2)c(Br)c1`?
dFosB act-1: 24.9; DENV2 CPE rescue: inactive; RAD52 inh: inactive; AF4-AF9 inh: inactive; RAD54 branch: inactive; dFosB act-2: inactive

How did CS(=O)(=O)c1ccc2nc(NC(=O)Nc3ccccc3F)sc2c1 do in these assays?
dFosB act-1: 19.9; DENV2 CPE rescue: inactive; RAD52 inh: inactive; AF4-AF9 inh: inactive; RAD54 branch: inactive; dFosB act-2: inactive

How did O=C(C[C@@H]1CC[C@H]2[C@@H](COC[C@@H](O)CN2C(=O)Nc2ccc(Cl)c(Cl)c2)O1)NCc1ccc(Cl)cc1 do in these assays?
DENV2 CPE rescue: inactive; RAD52 inh: inactive; AF4-AF9 inh: inactive; RAD54 branch: inactive; INS-1E GSIS act: inactive

What do the screens show for `O=C(CNC(=O)c1cc(S(=O)(=O)N2CCCCC2)ccc1N1CCOCC1)Nc1ccc(F)c(F)c1`?
dFosB act-1: 54; DENV2 CPE rescue: inactive; RAD52 inh: inactive; AF4-AF9 inh: inactive; INS-1E GSIS act: inactive; dFosB act-2: inactive

How did COc1ccc(Nc2nnc(SCC(=O)/C=C3/N(C)c4ccccc4C3(C)C)s2)cc1 do in these assays?
dFosB act-1: 43; RAD54 branch: inactive; INS-1E GSIS act: inactive; dFosB act-2: inactive

What do the screens show for `COc1cccc(-c2ccc3n(c2=O)C[C@@H]2[C@@H](CO)[C@H](C(=O)NCC4CC4)N(C)[C@H]32)c1`?
DENV2 CPE rescue: inactive; RAD52 inh: inactive; AF4-AF9 inh: inactive; RAD54 branch: inactive; INS-1E GSIS act: inactive

How did O=C(NC1CCCCC1)C(c1ccc(F)cc1)N(Cc1cccs1)C(=O)CN1C(=O)c2ccccc2S1(=O)=O (stereo not drawn) do in these assays?
dFosB act-1: 29; RAD54 branch: inactive; INS-1E GSIS act: inactive; dFosB act-2: inactive

Results for O=[N+]([O-])c1ccccc1N=Nc1ccc(O)cc1O ?
DENV2 CPE rescue: inactive; RAD52 inh: inactive; AF4-AF9 inh: inactive; RAD54 branch: inactive

Results for CCOC(=O)C1=CN2CCCC[C@@H]2CC1=O ?
dFosB act-1: inactive; DENV2 CPE rescue: inactive; RAD52 inh: inactive; AF4-AF9 inh: inactive; RAD54 branch: inactive; INS-1E GSIS act: inactive

Results for O=C(Nc1cccc([N+](=O)[O-])c1)Nc1cnccn1 ?
dFosB act-1: 27; DENV2 CPE rescue: inactive; RAD52 inh: inactive; AF4-AF9 inh: inactive; RAD54 branch: inactive; INS-1E GSIS act: inactive; dFosB act-2: inactive

How did Cn1nnc(NC(=S)NC(=O)c2ccc(-c3ccc(Br)cc3)o2)n1 do in these assays?
dFosB act-1: 33; DENV2 CPE rescue: inactive; RAD52 inh: inactive; AF4-AF9 inh: inactive; RAD54 branch: inactive; INS-1E GSIS act: inactive; dFosB act-2: inactive

What do the screens show for `COc1cccc(C(=O)Nc2ccc3c(c2)C(=O)N(C)[C@@H]2CC[C@@H](CC(=O)NCC(F)(F)F)O[C@@H]2CO3)c1`?
DENV2 CPE rescue: inactive; RAD52 inh: inactive; AF4-AF9 inh: inactive; RAD54 branch: inactive; INS-1E GSIS act: inactive

Results for C[C@@H]1CN([C@@H](C)CO)C(=O)c2cc(C#CC3CC3)cnc2O[C@@H]1CN(C)Cc1ccccn1 ?
DENV2 CPE rescue: inactive; RAD52 inh: inactive; AF4-AF9 inh: inactive; RAD54 branch: inactive; INS-1E GSIS act: inactive

Results for C[C@H]1CCCCO[C@@H](CN(C)Cc2ccncc2)[C@@H](C)CN([C@@H](C)CO)C(=O)c2cc(NC(=O)c3ccccc3)ccc2O1 ?
DENV2 CPE rescue: inactive; RAD52 inh: inactive; AF4-AF9 inh: inactive; RAD54 branch: inactive; INS-1E GSIS act: inactive

Results for CC(=O)Nc1ccc(C(=O)Nc2cccc(-c3cnc4ccccc4n3)c2)cc1 ?
dFosB act-1: 24; DENV2 CPE rescue: inactive; RAD52 inh: inactive; AF4-AF9 inh: inactive; dFosB act-2: inactive

How did OCCNc1ncnc2c1sc1nc(N3CCOCC3)c3c(c12)CCC3 do in these assays?
dFosB act-1: inactive; DENV2 CPE rescue: inactive; RAD52 inh: inactive; AF4-AF9 inh: inactive; RAD54 branch: inactive; INS-1E GSIS act: inactive
